Measurements published in PubChem BioAssay (EPA / NIEHS).
Values joined by “and” are separate entries in the source; they are usually repeats but may differ in a detail not shown here. Equal entries are not always repeated. Active and inactive are the calls of the source. Rule for the calls: active = hit-call score of the fitted dose curve at least 0.9, where 1 is the maximum; inconclusive = response in the unintended direction; inactive = score below 0.9.

Biological target: rat CYP2A2, Cyp2a2 (gene 24895) (UniProt P15149)
Sequence (P15149 whole entry, looked up): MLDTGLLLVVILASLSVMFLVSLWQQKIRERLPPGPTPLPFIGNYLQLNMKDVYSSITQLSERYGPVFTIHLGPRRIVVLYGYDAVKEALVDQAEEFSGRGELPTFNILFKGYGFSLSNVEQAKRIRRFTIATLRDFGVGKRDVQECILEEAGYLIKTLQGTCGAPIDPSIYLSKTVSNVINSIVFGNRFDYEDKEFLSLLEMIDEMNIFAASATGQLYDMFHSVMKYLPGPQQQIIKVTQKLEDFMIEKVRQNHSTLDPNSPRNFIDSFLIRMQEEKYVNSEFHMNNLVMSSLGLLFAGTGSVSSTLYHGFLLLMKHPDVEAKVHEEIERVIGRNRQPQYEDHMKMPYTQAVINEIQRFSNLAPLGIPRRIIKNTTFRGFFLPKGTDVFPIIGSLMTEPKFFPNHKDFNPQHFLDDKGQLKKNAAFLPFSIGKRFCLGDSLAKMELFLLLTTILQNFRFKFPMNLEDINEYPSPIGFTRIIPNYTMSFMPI
Test: NVS_ADME_rCYP2A2: NovaScreen (NVS) CYP450-related Enzyme Activity (ADME) Assay for rat CYP2A2 (AID 2283116)
Method: NVS_ADME_rCYP2A2 is a biochemical, single-readout assay that uses extracted gene-proteins in a cell-free assay. Measurements were taken 0.2 hour after chemical dosing in a 96-well plate.NVS_ADME_rCYP2A2 is one of one assay component(s) measured or calculated from the NVS_ADME_rCYP2A2 assay. It is designed to make measurements of enzyme activity, a form of enzyme reporter, as detected with fluorescence intensity signals by Fluorescence technology.Data from the assay component NVS_ADME_rCYP2A2 was analyzed into 1 assay endpoint. This assay endpoint, NVS_ADME_rCYP2A2, was analyzed in the positive analysis fitting direction relative to Acetonitrile as the negative control and baseline of activity. Using a type of enzyme reporter, loss-of-signal activity can be used to understand changes in the enzymatic activity as they relate to the gene Cyp2a2. Furthermore, this assay endpoint can be referred to as a primary readout, because this assay has produced multiple assay endpoints where this one serves a enzymatic activity function. To generalize the intended target to other relatable targets, this assay endpoint is annotated to the cyp intended target family, where the subfamily is xenobiotic metabolism.
Binding assays used specific radioligands (tritiated, iodinated) with non-radioactive competitive displacement ligands in agonist or antagonist protocols (as indicated) and various reference compounds and inhibitors to titrate specific binding to receptors and transporters. Most enzyme assays (CYPs, kinases, phosphatases, proteases, HDACs) used recombinant protein and specific substrates (fluorescence mostly, some colorimetric and radioactive) and inhibitors, followed by a biochemical separation of substrate and product. All assays for the biochemical HTS were initially run in duplicate at a single concentration (10 uM for CYP450 assays and 25 uM for all others). Assay-chemical combinations meeting a pre-defined threshold (e.g., 30% inhibition and other criteria defined below) were then run in singleton concentration-response format with maximum concentration of 20 uM for CYPs and 50 uM for all others. Each assay was run with positive and negative controls, and concurrent controls on every plate. The follow-up (secondary) screen tested active chemical-pairs in concentration series, as well as a few additional assays not tested in the primary screen, some selected negative inactives, and several cases re-run in the concentration series for confirmatory purposes.

**Q.** Which AC50 does the source give for `FC(F)C(F)(F)OCC(Cn1cncn1)c1ccc(Cl)cc1Cl` (centres undefined) here?
**A.** Its AC50 is 74 nM (active).

**Q.** How did the AC50 turn out when `Nc1c(Cl)cc([N+](=O)[O-])cc1Cl` was run?
**A.** Its AC50 is 113 nM (active).

**Q.** For `C=C(C)[C@H]1Cc2c(ccc3c2O[C@@H]2COc4cc(OC)c(OC)cc4[C@@H]2C3=O)O1`, which outcome is on record?
**A.** Its outcome is “inactive”.

**Q.** `CCCCOC(=O)c1ccccc1C(=O)O` was tested. Which AC50 did it give?
**A.** Its AC50 is 2600 nM (active).

**Q.** `CCOC(=O)CC(SP(=O)(OC)OC)C(=O)OCC` (centres undefined) was tested. Which outcome did it give?
**A.** The outcome was “inactive”.

**Q.** How did the outcome turn out when `CCOP(=S)(OCC)Oc1ccc2c(C)c(Cl)c(=O)oc2c1` was run?
**A.** The outcome was “inactive”.

**Q.** Which AC50 does the source give for `CC[C@H](C)[C@H]1O[C@]2(C=C[C@@H]1C)C[C@@H]1C[C@@H](C/C=C(\C)[C@@H](O[C@H]3C[C@H](OC)[C@@H](O[C@H]4C[C@H](OC)[C@@H](NC)[C@H](C)O4)[C@H](C)O3)[C@@H](C)/C=C/C=C3\CO[C@@H]4[C@H](O)C(C)=C[C@@H](C(=O)O1)[C@]34O)O2` here?
**A.** Its AC50 is 1650 nM (active).

**Q.** Which AC50 does the source give for `CCCOCC(=Nc1ccc(Cl)cc1C(F)(F)F)n1ccnc1` here?
**A.** Its AC50 is 29.4 nM (active).

**Q.** With `CC(C)N(C(=O)SCC(Cl)=C(Cl)Cl)C(C)C` as the compound, how does the outcome read?
**A.** The outcome was “inactive”.

**Q.** For `CC(C1CC1)C(O)(Cn1cncn1)c1ccc(Cl)cc1` (centres undefined), which AC50 is on record?
**A.** The AC50 was 56.8 nM (active) and 76.2 nM (active).

**Q.** Which AC50 does the source give for `CCc1cccc(C)c1N(C(=O)CCl)C(C)COC` (centres undefined) here?
**A.** The AC50 was 5570 nM (active).

**Q.** `CCC(=NOC/C=C/Cl)C1=C(O)CC(C2CCOCC2)CC1=O` (centres undefined) was tested. Which outcome did it give?
**A.** Its outcome is “inactive”.

**Q.** How did the AC50 turn out when `C#CCC1=C(C)C(OC(=O)C2C(C=C(C)C)C2(C)C)CC1=O` (centres undefined) was run?
**A.** Its AC50 is 3460 nM (active).

**Q.** With `C[Si](Cn1cncn1)(c1ccc(F)cc1)c1ccc(F)cc1` as the compound, how does the AC50 read?
**A.** Its AC50 is 59.5 nM (active).
